This note sets out measurements from PubChem BioAssay (NCATS).

Unmarked numbers belong to inactive results. Results filed as inconclusive are left out. A call without a number means that no potency is given here. Active and inactive are the calls of the source. Unless noted, calls come from the whole dose curve; as a rule, active = well fitted curve in the direction sought with a large enough effect; inconclusive = small, poorly fitted or top-dose-only effect, or another doubt; inactive = no such curve, though single readings can be large; an effect the other way counts as inactive or inconclusive.

A short description of assay [1]: P-glycoprotein substrates identified in KB-8-5-11 adenocarcinoma cell line, qHTS therapeutic library screen (AID 1346987). For activity change, negative = cytotoxicity: series mostly up to about 44 µM. Note: nearly all actives have a fitted effect of over 65% in size. The method, boiled down:
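In this qHTS, P-gp-rich KB-8-5-11 cells received library compounds across a concentration range. Viability was quantified by luminescence after 72 h at 37 degree C.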
A general note: In qHTS, concentration-response curves come from the screen itself.

The next assay concerns the target Furin (Homo sapiens) (UniProt P09958). The assay can be described thus: Furin counterscreen qHTS for Zika virus inhibitors (AID 1347149). Note: nearly all actives have a fitted effect of over 70% in size. Note: potency is the fitted concentration of half-maximal effect. An outline of the steps: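 Counterscreen measures cleavage of 2 microM BOC-RVRR-AMC, below its ~15 microM Km, by 5 nM full-length human furin at pH 7.0 after a 15-min compound preincubation. Inhibition derives from the 15-min fluorescence increase at 37C.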
For orientation: A counterscreen serves to expose hits that act by an unwanted route or on another target.

For assay [2], the target named is Peroxisome proliferator-activated receptor alpha (Homo sapiens) (UniProt Q07869). Description: qHTS assay for small molecule agonists of the peroxisome proliferator-activated receptor alpha (PPARalpha) signaling pathway (AID 651778). To be noted: PathHunter PPARalpha complementation, chemiluminescence, 6 h; hits give high values. The method, boiled down: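 Chemiluminescence from complemented enzyme reported PPARalpha activation in cells after 6 hr of compound treatment at 37 C. The detection reagent was incubated for 60 min at room temperature, and compounds were scored as agonists.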
Peroxisome proliferator-activated receptor alpha (Homo sapiens), sequence (Q07869 whole entry, looked up): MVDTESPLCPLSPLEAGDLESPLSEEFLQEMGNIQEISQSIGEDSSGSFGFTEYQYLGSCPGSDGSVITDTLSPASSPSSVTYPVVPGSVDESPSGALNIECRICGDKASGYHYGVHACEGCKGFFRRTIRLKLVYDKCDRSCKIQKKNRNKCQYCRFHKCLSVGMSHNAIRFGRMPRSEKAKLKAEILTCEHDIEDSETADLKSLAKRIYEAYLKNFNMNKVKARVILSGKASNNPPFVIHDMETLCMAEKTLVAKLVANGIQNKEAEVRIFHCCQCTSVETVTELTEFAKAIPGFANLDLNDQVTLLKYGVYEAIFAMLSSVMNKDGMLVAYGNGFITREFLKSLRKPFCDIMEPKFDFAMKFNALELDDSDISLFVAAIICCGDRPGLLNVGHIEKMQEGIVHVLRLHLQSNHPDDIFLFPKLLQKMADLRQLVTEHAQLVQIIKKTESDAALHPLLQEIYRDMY

The target of assay [3] is Nuclear receptor ROR-gamma (Homo sapiens) (UniProt P51449). The assay can be described thus: qHTS assay for small molecule antagonists of the retinoid-related orphan receptor gamma (ROR-gamma) signaling pathway (AID 651802).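 Note: CHO cells with doxycycline-induced ROR-gamma expression; luciferase reporter luminescence driven by ROR response element; series mostly up to about 92 µM; nearly all actives have a fitted effect of over 60% in size.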 An outline of the steps:
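Luciferase read-out: ONE-Glo luminescence after 30 min at room temperature, following 16hr doxycycline induction at 37C, 5% CO2 of CHO cells with TET-inducible ROR and RORE-LUC reporter; decreased luminescence = reduced reporter activity.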

Assay [4] is described as follows: qHTS assay for small molecule agonists of the antioxidant response element (ARE) signaling pathway measured by Nrf2-dependant transcriptional activity (AID 720636; active = well fitted curve in the direction sought with a large enough effect in the repeat runs; an effect the other way counts as inactive or inconclusive;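 note: HepG2 cells with an ARE-driven luciferase reporter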). An outline of the steps: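 HepG2 ARE-luc reporter line, 1% dialyzed FBS; 6 hr attachment at 37 C, compound pinned in, 16 hr at 37 C/5% CO2; ONE-Glo, 30 min RT, luminescence read.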
Assay [5] in a line: qHTS assay for small molecule antagonists of the retinoid-related orphan receptor gamma (ROR-gamma) signaling pathway - cell viability counter screen (AID 720652; active = well fitted curve in the direction sought with a large enough effect in the repeat runs; an effect the other way counts as inactive or inconclusive;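 note: CHO reporter cells with doxycycline-induced ROR-gamma expression; series mostly up to about 92 µM; compound exposure lasted 16 hr before ATP read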). An outline of the steps: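 CHO RORE-LUC/TET-ROR line, 1,000 cells/well, 37 C 5% CO2 5 hr; cpd or DMSO + doxycycline induction, 16 hr. CellTiter-Glo, 30 min RT, luminescence = ATP content.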
Assay [6] in a line: qHTS assay for small molecule agonists of the antioxidant response element (ARE) signaling pathway measured by Nrf2-dependant transcriptional activity - cell viability counter screen (AID 720653; active = well fitted curve in the direction sought with a large enough effect in the repeat runs; an effect the other way counts as inactive or inconclusive). To be noted: ARE-bla HepG2 viability, CellTiter-Glo ATP luminescence, 16 h; hits give low values. An outline of the steps: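 Cytotoxicity counter screen: intracellular ATP quantified by CellTiter-Glo luminescence in the same ARE-bla HepG2 plates, after 16 h compound exposure and a 2 h beta-lactamase substrate step.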

Assay [7] in a line: qHTS assay for cell viability of HEK293 cells (AID 743288). Note: nearly all actives have a fitted effect of over 50% in size. To be noted: ATP luminescence (CellTiter-Glo), 18 h, hits give low values. An outline of the steps: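 Readout is luciferase-coupled ATP content (CellTiter-Glo luminescence, 30 min room temperature) as a measure of metabolically competent cells. Parental HEK293 cells were plated 5 h or more before compound addition, then treated 18 h at 37 C.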

A short description of assay [8]: qHTS assay for cell viability of the p53RE-bla HCT-116 cell line (AID 743292). Note: nearly all actives have a fitted effect of over 55% in size. An outline of the steps:
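Luminescent ATP quantitation (CellTiter-Glo) served as the viability read-out; reagent was added after 16 h compound exposure at 37 C and read after 30 min at room temperature. Cells: p53RE-bla HCT-116, 4,000 per well.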

Furin (Homo sapiens), sequence (P09958 whole entry, looked up): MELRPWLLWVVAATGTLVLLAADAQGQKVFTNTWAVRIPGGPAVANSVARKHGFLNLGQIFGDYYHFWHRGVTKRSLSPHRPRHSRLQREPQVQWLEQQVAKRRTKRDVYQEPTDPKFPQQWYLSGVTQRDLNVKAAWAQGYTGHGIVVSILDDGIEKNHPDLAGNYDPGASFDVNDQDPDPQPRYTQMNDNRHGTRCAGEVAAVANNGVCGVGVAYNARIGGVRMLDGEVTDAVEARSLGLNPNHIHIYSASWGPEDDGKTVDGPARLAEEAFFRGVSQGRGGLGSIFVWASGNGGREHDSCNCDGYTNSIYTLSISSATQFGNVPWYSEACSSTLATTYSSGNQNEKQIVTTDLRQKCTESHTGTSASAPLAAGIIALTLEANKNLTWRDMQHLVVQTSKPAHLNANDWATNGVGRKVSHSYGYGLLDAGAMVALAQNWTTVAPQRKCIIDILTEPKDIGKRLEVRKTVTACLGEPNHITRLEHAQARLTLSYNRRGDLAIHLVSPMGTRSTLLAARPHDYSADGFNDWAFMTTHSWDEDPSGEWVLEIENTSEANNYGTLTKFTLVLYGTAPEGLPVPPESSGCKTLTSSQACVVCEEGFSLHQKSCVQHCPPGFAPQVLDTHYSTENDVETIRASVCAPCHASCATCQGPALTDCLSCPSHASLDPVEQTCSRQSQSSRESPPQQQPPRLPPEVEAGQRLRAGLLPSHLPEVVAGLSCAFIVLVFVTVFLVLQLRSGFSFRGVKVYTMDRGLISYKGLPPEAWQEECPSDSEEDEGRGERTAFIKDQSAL
Nuclear receptor ROR-gamma (Homo sapiens), sequence (P51449 whole entry, looked up): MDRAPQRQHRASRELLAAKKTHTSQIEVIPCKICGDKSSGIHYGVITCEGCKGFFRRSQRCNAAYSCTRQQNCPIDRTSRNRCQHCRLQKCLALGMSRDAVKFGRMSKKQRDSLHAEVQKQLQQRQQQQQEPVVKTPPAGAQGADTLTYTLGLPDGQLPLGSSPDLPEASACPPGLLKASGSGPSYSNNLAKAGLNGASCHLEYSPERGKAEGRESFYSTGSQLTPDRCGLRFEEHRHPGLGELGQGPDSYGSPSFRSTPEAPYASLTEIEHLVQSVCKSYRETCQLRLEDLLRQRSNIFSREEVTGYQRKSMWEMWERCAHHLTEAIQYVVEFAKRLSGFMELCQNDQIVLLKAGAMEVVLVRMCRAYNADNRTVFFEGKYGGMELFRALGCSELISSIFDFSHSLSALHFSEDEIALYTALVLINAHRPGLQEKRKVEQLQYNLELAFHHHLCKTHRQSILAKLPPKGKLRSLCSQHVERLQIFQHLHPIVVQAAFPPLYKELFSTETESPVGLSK

`C=C1C2CCC3C(CCC4[C@@]3(C)CCC[C@@]4(C)C(=O)O)(C2)[C@@H]1OC(=O)/C(C)=C\C` (stereo partly specified): the Potency result (in assay [1]; with Furin (Homo sapiens)) was “inactive” each time. Consider `COC(=O)C1C(O)CCC2CN3CCc4c([nH]c5ccccc45)C3CC21` (stereo unspecified), for which, in assay [1], the Potency entry is “inactive”. Still for that read-out and setting: the value for `OC[C@@]1(O)CO[C@@H](OC[C@H]2O[C@@H](OCc3ccccc3)[C@H](O)[C@@H](O)[C@@H]2O)[C@@H]1O` was “inactive”. As for `CC1OC(OC2C(OC(=O)[C@]34CCC(C)(C)C[C@H]3C3=CCC5[C@@]6(C)CC[C@H](OC7OC(C(=O)O)C(O)C(O)C7O)C(C)(C)C6CC[C@@]5(C)[C@]3(C)CC4O)OC(CO)C2O)C(O)C(O)C1OC1OCC(O)C(O)C1O` (stereo partly specified), the activity change, negative = cytotoxicity in [1] was 7.83% [at 9.29 µM].

Consider `C=C1CCC2C(C)(C)CCC[C@]2(C)[C@H]1CC/C(C)=C/C(=O)O` (stereo partly specified), for which the Potency entry (in [1]; with Furin (Homo sapiens)) was “inactive” throughout. With `C[C@@H]1O[C@@H](OC2C(O[C@H]3[C@H](O[C@H]4CC[C@@]5(C)C(CC[C@]6(C)C5CC=C5C7CC(C)(C)CC(O)[C@]7(C)CC[C@]56C)C4(C)C)O[C@H](C(=O)O)[C@@H](O)[C@@H]3O)OC(CO)C(O)C2O)[C@H](O)[C@H](O)[C@H]1O` (stereo partly specified), in assay [1], the activity change, negative = cytotoxicity was 3.3% [at 9.29 µM]. `O=C(O)CC1CCC(c2ccc(-c3ccc(Nc4ccc(C(F)(F)F)nc4)cn3)cc2)CC1` (stereo unspecified): the Potency with Furin (Homo sapiens) was 78.4 µM (active).

Take `COc1cc(Nc2nc3ccccc3nc2NS(=O)(=O)c2cccc(NC(=O)c3ccc(C)c(OC)c3)c2)cc(OC)c1`: the Potency result with Furin (Homo sapiens) is “inactive”. Take `C=C1C[C@]23C[C@@]1(O)CC[C@H]2[C@@]12C=C[C@H](O)[C@@](C)(C(=O)O1)[C@H]2[C@@H]3C(=O)O`: the max response in [2] was -2.22%; in [6] it was 2.88%; in assay [7] it was 3.04%. Also, the molecule was classed as inactive in [3], in assay [4], in assay [5] and in [8]. For the same molecule, in assay [1], the Potency result is “inactive”. `Cc1ccc2[nH]c(=O)c(C3=NN(C(=O)CCC(=O)O)C(c4ccc(Br)cc4)C3)c(-c3ccccc3)c2c1` (stereo unspecified): the Potency entry in assay [1] is “inactive”. For the same molecule, in the assay with Furin (Homo sapiens), the Potency was 69.8 µM (active). On the same counts, the results for `C/C=C/C=C/C=C/C(=O)O[C@@H]1[C@@H](OC)C2=C(C(=O)N(C(CCC(=O)O)C(=O)O)C2)[C@@]2(C)CCCC(C)(C)[C@H]12` (stereo partly specified) are “inactive” and “inactive”. For the molecule `NC(=O)[C@@H]1CC[C@H](c2ccc(OCc3ccccc3F)cc2)N1`, the Potency entry in assay [1] is “inactive”. Consider `c1cc(-c2cc(C3CCNCC3)[nH]n2)ccn1`, for which the Potency entry in assay [1] was “inactive”. For the molecule `COc1cc2c(cc1OC)N1C(=O)C[C@@]34C=CC[N@+]5([O-])CC[C@H]2[C@H](CC3)[C@@]145`, in assay [1], the Potency result was “inactive”. The same measure, in the same setting: the result for `C/C=C/C=C/C(=O)OC1CC/C=C/C(O)C(O)C(CCC)OC1=O` (stereo unspecified) reads “inactive”. As to `CC(C)C1(O)C=C2C(=O)CC3C(C)(C(=O)O)CCCC3(C)C2CC1` (stereo unspecified), the Potency entry in assay [1] was “inactive”.

With `CCc1nnc(NS(=O)(=O)c2ccc(NC(=S)NC(=O)/C=C/c3ccc(F)cc3)cc2)s1`, the Potency result (in assay [1]; with Furin (Homo sapiens)) was “inactive” each time. Take `COc1cc(/C=C/c2ccccc2)c(C(=O)O)c(O)c1CC=C(C)C`: the Potency entry in [1] was “inactive”. For the same molecule, the Potency with Furin (Homo sapiens) is 19.3 µM (active).

Take `COc1ccc(C2OCC3C(c4cc(OC)c5c(c4)OCO5)OCC23)cc1OC` (stereo unspecified): in assay [1], the Potency result is “inactive”.

Take `CC1(C(=O)O)CCCC2(C)C3CC4C5CC3(CCC12)CC45C` (stereo unspecified): the Potency entry in assay [1] is “inactive”. Consider `COc1cccc(C)c1C(=O)O[C@@H]1C[C@H](O[C@H]2[C@H](O)C[C@H](O[C@@H]3CCC[C@H]4[C@H]3C=C[C@@H]3CCCC/C=C/[C@H]5C=C(C(=O)O)[C@@H](C)C[C@@]56OC(=O)C(=C6O)OC(=O)[C@@]34C)O[C@@H]2C)O[C@H](C)[C@H]1O`, for which the outcome in [1] was “inactive [at 9.29 µM]”. Turning to `CC1C(O)C(O)C2C(C(=O)OCCc3ccc(O)cc3)=COC(O[C@@H]3O[C@H](CO)[C@@H](O)[C@H](O)[C@H]3O)C12` (stereo partly specified), the Potency entry (in assay [1]; with Furin (Homo sapiens)) was “inactive” each time. Regarding `COc1cc(/C=C/C(=O)O[C@@H]2C[C@@](O)(C(=O)O)C[C@@H](O)[C@@H]2O)ccc1O`, the Potency entry in assay [1] is “inactive”. For the molecule `COc1cccc(OC)c1-c1cc(C(=O)N[C@@H](CC(C)C)C(=O)O)nn1-c1ccnc2cc(Cl)ccc12`, the Potency entry (in assay [1]; in the assay with Furin (Homo sapiens)) was “inactive” throughout.

`C=C1C2CCC3CC2(CC(O)C2(O)C1CC(OC1OC(CO)C(O)C(O)C1O)C2(C)C)CC3(C)O` (stereo unspecified): the Potency entry (in assay [1]; in the assay with Furin (Homo sapiens)) was “inactive” each time. As for `COc1cccc(CNc2ccc(S(=O)(=O)Nc3nc4ccccc4s3)cc2)c1O`, the Potency entry (in assay [1]; with Furin (Homo sapiens)) was “inactive” each time. `C/C=C(/C)C(=O)OC1C2OC2C2(CO2)C2C3OC(=O)C(C)C3CCC12C` (stereo unspecified): the Potency result in assay [1] is “inactive”. On the same count and under the same terms, the value for `Cc1cccc(-c2nn3c(c2-c2ccnc4ccc(C(N)=O)cc24)CCC3)n1` was “inactive”; that for `O=C(OC1C=C(CO)C2C(OC3OC(CO)C(O)C(O)C3O)OC=CC12O)c1ccc(O)cc1` (stereo unspecified) was “inactive”. On the same count and under the same terms, the result for `COc1cc(C(CO)CO[C@@H]2O[C@H](CO)[C@@H](O)[C@H](O)[C@H]2O)ccc1O` (stereo partly specified) reads “inactive”. As for `O=C(O)C1(c2ccc(-c3ccc(Cl)c(Cl)c3)c(F)c2)CC1`, the Potency entry (in assay [1]; with Furin (Homo sapiens)) was “inactive” in each case. Turning to `C=C1C(OC(C)=O)CCC2(C)CCC(C(C)(C)O)CC12` (stereo unspecified), the Potency entry in [1] was “inactive”. The same measure, in the same setting: the value for `CCC1OC(=O)C(C)CC(C)C(=O)/C(C)=C/C(C)C(=O)/C=C/C1(C)O` (stereo unspecified) was “inactive”; that for `CC(C)=C1C[C@@]2(C)C(=CC1=O)CC[C@@H](O)[C@@H]2C` was “inactive”. Turning to `COc1cc2c(c(O)c1OC/C=C(\C)CC/C=C(/C)CCC=C(C)C)CN(C(CCC(=O)O)C(=O)O)C2=O` (stereo unspecified), the Potency result (in [1]; with Furin (Homo sapiens)) was “inactive” throughout. `C=CC1(C)C=C2CC[C@H]3[C@@](C)(C(=O)O)CCC[C@]3(C)C2CC1` (stereo partly specified): the Potency result (in [1]; with Furin (Homo sapiens)) was “inactive” in each case.

For the molecule `C/C(=C\CC/C(C)=C/CC[C@]1(C)CCc2cc(O)cc(C)c2O1)CC/C=C(\C)C(=O)O`, the Potency result (in [1]; in the assay with Furin (Homo sapiens)) was “inactive” throughout.

Consider `COc1cc(Nc2ccc([N+](=O)[O-])cc2C(=O)O)cc2ccccc12`, for which the Potency result (in assay [1]; in the assay with Furin (Homo sapiens)) was “inactive” throughout.

Take `O=C(/C=C/C=C/c1ccc2c(c1)OCO2)N1CCCCC1`: the max response in assay [2] was -0.461%; in assay [6] it was 3.3%; in assay [7], -12.5%. Moreover, the result in assay [8] was inactive. Further, the Potency entry in assay [1] is “inactive”. Consider `COc1c(C)c(OCC(O)C(C)(C)O)cc2c1CNC2=O` (stereo unspecified), for which the Potency entry in assay [1] was “inactive”.
